Data reported in the supplement of paper PMC7366291.
Counter-ions that a name gives are not always drawn. ± gives the standard deviation or the standard deviation of the averaged measurements.

Assays:
Details in all cases: 25 µM; exposure: 24-48 hpf
[1] = tested on: Danio rerio Tg(wt1b:EGFP) embryo, pronephros; assay: glomerular separation, fold change vs DMSO control; higher = glomeruli further apart (abnormal)
Summary of the method: (§1)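 Dechorionated Tg(wt1b:EGFP) zebrafish embryos were treated with 25 μM compound in 0.5% DMSO, in HEPES-buffered E3 with 0.003% PTU, from 24 to 48 hpf at 28.5°C. On maximum projections of dorsal pronephros images, 16 hand-placed reference points in Fiji gave distances and angles, and values more than 2 SD from the feature mean were left out. Results are fold changes over the mean of same-day DMSO-treated embryos.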

[2] = tested on: Danio rerio Tg(wt1b:EGFP) embryo, pronephros; assay: glomerular width (mean of left and right), fold change vs DMSO control; higher = wider glomerulus
Summary of the method: as §1

[3] = tested on: Danio rerio Tg(wt1b:EGFP) embryo, pronephros; assay: fraction of imaged embryos annotated as normal kidney; higher = less nephrotoxic; extreme values may be limits of the assay
Summary of the method: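 The read-out is the proportion of embryos in each treatment manually annotated as normal-kidney. Exposure ran from 24 to 48 hpf at 28.5°C in 12-well plates, using dechorionated Tg(wt1b:EGFP) zebrafish embryos in 5 mM HEPES-buffered E3 with 0.003% PTU, 0.5% DMSO and 25 μM compound. For imaging, larvae were anaesthetised with tricaine, positioned dorsally in agarose-filled 96-well plates and captured by widefield fluorescence (470 nm, 10 z-slices), with scoring done on maximum projections.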

[4] = tested on: Danio rerio Tg(wt1b:EGFP) embryo, pronephros; assay: pronephric angle neck segment to proximal convoluted tubule (mean of left and right), fold change vs DMSO control; higher = larger pronephric angle
Summary of the method: as §1

Compound | glomerular separation [1] | glomerular width [2] | fraction of imaged embryos annotated as normal kidney [3] | pronephric angle neck segment [4]
COC(=O)Nc1nc2cc([S+]([O-])c3ccccc3)ccc2[nH]1 (stereo unspecified) [Oxfendazol] | 1.06 ± 0.33 | 1.05 ± 0.043 | 0.833 | 1.036 ± 0.006
CC(CCc1ccccc1)NCC(O)c1ccc(O)c(C(N)=O)c1 (stereo unspecified) [Labetalol hydrochloride] | 1.04 ± 0.16 | 1.05 ± 0.075 | 0.917 | 1.07 ± 0.069
CC(=O)CC(c1ccc([N+](=O)[O-])cc1)c1c(O)c2ccccc2oc1=O (stereo unspecified) [Acenocoumarol] | 0.834 ± 0.45 | 0.94618 ± 0.00069 | 0.8 | 1.07 ± 0.076
C#C[C@]1(O)CC[C@H]2[C@@H]3CCc4cc(O)ccc4[C@H]3CC[C@@]21C [Ethinylestradiol] | 1.64 ± 0.76 | 0.823 ± 0.015 | 0.667 | 1.3 ± 0.015
CC(=O)OCC1=C(C(=O)O)N2C(=O)[C@@H](NC(=O)Cc3cccs3)[C@H]2SC1 [Cephalothin sodium salt] | 0.848 ± 0.31 | 0.923 ± 0.08 | 1 | 1.02 ± 0.028
CC(C)NCC(O)c1ccc2ccccc2c1 (stereo unspecified) [Pronethalol hydrochloride] | 0.915 ± 0.49 | 0.96 ± 0.036 | 0.833 | 1.03 ± 0.06
CO[C@@H]1[C@@H](O[C@@H]2O[C@H](C)[C@@H](O[C@H]3C[C@@](C)(O)[C@@H](OC(=O)CC(C)C)[C@H](C)O3)[C@H](N(C)C)[C@H]2O)[C@@H](CC=O)C[C@@H](C)[C@@H](O)/C=C/C=C/C[C@@H](C)OC(=O)C[C@H]1OC(C)=O [Josamycin] | 1.16 ± 0.39 | 1.13 ± 0.093 | 0.909 | 1.0423 ± 0.00028
CCCc1cc(=O)[nH]c(=S)[nH]1 [Propylthiouracil] | 0.81 ± 0.17 | 1.058 ± 0.0069 | 1 | 1.02 ± 0.044
CCCCC(=O)N(Cc1ccc(-c2ccccc2-c2nnn[nH]2)cc1)[C@H](C(=O)O)C(C)C [Valsartan] | 0.756 ± 0.22 | 1.09 ± 0.026 | 1 | 0.991 ± 0.021
Nc1cc(N2CCCCC2)nc(N)[n+]1[O-] [Minoxidil] | 0.953 ± 0.24 | 1.05 ± 0.053 | 0.917 | 0.99 ± 0.065
CN(Cc1ccc(C(C)(C)C)cc1)Cc1cccc2ccccc12 [Butenafine Hydrochloride] | 0.932 ± 0.4 | 0.9818 ± 0.007 | 0.909 | 1.05 ± 0.12
O=C(O)CCC(=O)Nc1ccc(S(=O)(=O)Nc2nccs2)cc1 [Succinylsulfathiazole] | 0.974 ± 0.39 | 1.03 ± 0.012 | 0.667 | 0.997 ± 0.029
CN(C)[C@@H]1C(O)=C(C(N)=O)C(=O)[C@@]2(O)C(O)=C3C(=O)c4c(O)ccc(Cl)c4[C@@H](O)[C@H]3C[C@@H]12 [Demeclocycline hydrochloride] | 0.928 ± 0.36 | 0.999 ± 0.045 | 0.5 | 1.06 ± 0.013
NC[C@H]1O[C@H](O[C@H]2[C@H](O[C@@H]3O[C@H](CO)[C@@H](O)[C@H]3O)[C@@H](O)[C@H](N)C[C@@H]2N)[C@H](N)[C@@H](O)[C@@H]1O [Ribostamycin sulfate salt] | 0.722 ± 0.22 | 1.08 ± 0.019 | 0.833 | 1.06 ± 0.061
